# Screening results from PubChem.
# KB-V1 cytotox: kills drug-selected multidrug resistant KB-V1 cells; KB-V1 MDR cells viability, CellTiter-Glo, 72 h; Potency, µM (highest dose often 46.1 µM), most hits filed as cytotoxic; hit rate 3.4% among 400,000; AID 1347076; further: potency means the concentration at half of the fitted maximal effect; on the % scale 0 is the no-effect control and ±100 the full control effect; nearly all actives have a fitted effect of over 60% in size
#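 Readout: CellTiter-Glo luminescence, 10 min after addition. Cells: KB-V1 MDR subline, 72 h at 37 degrees C with compound. Analysis: corrected, normalized data fitted to concentration-effect curves.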
# MCF10A rerep: DNA re-replication induction in MCF 10a cells; hit rate 2.9% among 350,000; Potency, µM (doses to about 46.1 µM), without a hit: at the top dose activity, positive = re-replication, hits mostly activators; MCF 10A DNA re-replication, Hoechst nuclear intensity, 48 h; further: potency means the concentration at half of the fitted maximal effect; % of control where 0% means no effect; nearly all actives have a fitted effect of over 50% in size
# KB-3-1 cytotox: KB-3-1 parental cell cytotoxicity; KB-3-1 viability, CellTiter-Glo ATP luminescence, 72 h; AID 1347075; Potency, µM (top dose mostly 46.1 µM), usual class: cytotoxic; hit rate 1.4% among 400,000; further: potency means the concentration at half of the fitted maximal effect; on the % scale 0 is the no-effect control and ±100 the full control effect; nearly all actives have a fitted effect of over 60% in size
#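 Screening of KB-3-1 cells (DMEM, 10% FBS, phenol-red free) ran from lowest to highest compound concentration; after 72 h at 37 °C viability was read luminescently and curves fitted.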
# IL1B secr inh: inflammasome signaling inhibition, IL-1 beta readout | THP-1 LPS/ATP IL-1B secretion, AlphaLISA, 16 h; active compounds read low | activity change, % at 57.5 µM | hit rate 4.7% among 360,000; in the data active means activity change below about -50%; inconclusive means mostly about -30% to -49%; further: on the % scale 0 is the no-effect control and ±100 the full control effect
#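 THP-1 cells pretreated 1 hr with compounds (up to 57.5 uM final), then stimulated with LPS (250 ng/mL final) plus ATP (1.25 mM final); secreted IL-1B measured by AlphaLISA after 16 hr, decreased signal indicating inhibition.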
# SW480 rerep: DNA re-replication induction in SW480 cells; hit rate 1.8% among 340,000; SW480 DNA re-replication, Hoechst DNA content imaging, 48 h; Potency, µM (series often up to 46.1 µM), for the others: top-dose re-replication activation, most hits filed as activators; further: potency means the concentration at half of the fitted maximal effect; % of control where 0% means no effect; nearly all actives have a fitted effect of over 55% in size
#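 Image-based DNA-content assay: after two days of treatment, nuclei were labelled with the DNA dye Hoechst and imaged, and hits were compounds raising the count of nuclei showing high fluorescence intensity.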
# * marks the source's active call; other numbers are inactive results; i = inactive; ? = inconclusive; · = no result shown. Most compounds without a hit are left out; they make up all but 9.9% or so of the library. Unless noted, the call rests on the fitted dose curve; in most records, active means well fitted curve in the direction sought with a large enough effect; inconclusive means small, poorly fitted or top-dose-only effect, or another doubt; inactive means no such curve, though single readings can be large; an effect the other way counts as inactive or inconclusive.
SMILES,KB-V1 cytotox,MCF10A rerep,KB-3-1 cytotox,IL1B secr inh,SW480 rerep
Cc1cccc(C(=O)NNc2ncnc3c2cnn3-c2ccc(C)c(Cl)c2)c1,i,·,i,·,·
COc1ccc(-n2c(C)cc(C(=O)CN3C(=O)c4ccccc4C3=O)c2C)cc1,i,1%,i,-12,2%
CN(C(=O)CC1C(=O)NCCN1Cc1ccccc1C(F)(F)F)C1CCOCC1 (centres undefined),i,2%,i,3,3%
S=C(NCCN1CCOCC1)N1CCN(c2cccc(Cl)c2)CC1,4.6µM*,27%,?,-92*,-4%
Cc1ccc(NC(=O)c2cccc(OCc3c(C)noc3C)c2)cc1S(=O)(=O)Nc1ccccc1Cl,7.3µM*,?,i,-10,?
CCOc1ccc(Nc2cc(=O)oc3ccccc23)cc1,13µM*,-3%,i,-24,-3%
Cc1ccc(S(=O)(=O)N2C[C@H]3C(=O)C[C@@H](c4ccc(Cl)cc4)N(S(=O)(=O)c4ccccc4C)[C@H]3C[C@H]2c2ccc(Cl)cc2)cc1,i,·,i,-2,·
COc1ccc(-n2nc(C(=O)Nc3cccc(C)n3)c3c4ccccc4n(C)c3c2=O)cc1,i,·,i,·,·
Cc1cccc(NC(=O)C2CCCN(S(=O)(=O)c3ccc(Br)s3)C2)c1 (centres undefined),i,·,i,·,·
OCCC1CN(Cc2cnc(-c3cccc4ccccc34)nc2)CCN1C1CCCCC1 (centres undefined),i,9%,i,-23,1.8µM*
CS(=O)(=O)c1ccc(C(=O)OCC(=O)NC23CC4CC(CC(C4)C2)C3)cc1[N+](=O)[O-],i,4.1µM*,i,-107*,?
Cc1cccc(NCc2ccc(Br)cc2)n1,i,3%,i,-62*,46%
CCOC(=O)c1nnn(-c2ccc([N+](=O)[O-])cc2[N+](=O)[O-])c1C,i,?,23µM*,?,7.3µM*
COc1ccc(S(=O)(=O)Nc2cc(C(=O)NC(C)C)ccc2N2CCOCC2)cc1,?,16%,?,8,-3%
CCOC(=O)C1(Cc2cccc(OC)c2)CCN(Cc2ccc(OC)c(O)c2)CC1,i,15%,i,?,40%
Cc1ccc(OCCN2C(=O)c3ccccc3C2=O)cc1,i,5%,i,27,1%
CCCCNC(=O)CNC(=S)N(Cc1cc(OC)c(OC)c(OC)c1)C1CCCC1,i,6%,i,-12,-3%
COc1cccc(CNC(=O)c2c3c(nc4ccccc24)C(=O)N(C2CCCCC2)C3)c1,i,·,i,·,·
Cc1cccc(NC(=S)N/N=C/c2cccn2Cc2ccc(F)cc2)c1,?,8.2µM*,i,7,13%
CCOc1ccc2nc(N3CCCC(C(=O)NCCCN4CC(C)CC(C)C4)C3)sc2c1 (centres undefined),i,15%,?,-53*,?
CC(=O)Oc1ccc(C(=O)Nc2cccc(NC(=O)c3ccco3)c2)cc1,i,6.5µM*,i,-8,-52%
Cc1cc(NC(=O)CS(=O)(=O)c2cn(Cc3ccccc3Cl)c3ccccc23)no1,?,?,i,-12,12%
NC(=O)C1=CC2C3C=CC2(O)C(=O)OC3O1 (centres undefined),?,2.9µM*,?,-96*,3.7µM*
COc1cc(Cl)c(NC(=O)c2cc3ccccn3n2)c(OC)c1,i,·,i,·,·
CCOC(=O)c1ccc(N=Cc2cnc(N)nc2N)cc1,?,3%,i,9,9%
O=C(NC(=S)Nc1ccc2[nH]c(=O)[nH]c2c1)c1ccccc1[N+](=O)[O-],i,6%,i,0,-2%
O=C(c1ccco1)N1CCN(C(=O)c2ccco2)CC1,i,·,i,-6,·
COc1ccccc1C(=O)NCc1ccccn1,i,-2%,i,-7,-96%
CCC(C)(C)n1nnnc1C(c1cc2ccc(C)cc2[nH]c1=O)N(Cc1cccnc1)Cc1ccco1 (centres undefined),21µM*,?,i,-69*,?
